A short description of assay [1]: CCTE_Shafer_MEA_acute_spike_number: CCTE's Neural Acute Assay for Total Number of Spikes, Shafer Lab (AID 2284008). In outline: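 Rat primary cortical neurons on 48-well MEA plates, DIV 13 or 15, at 37 C. 40 min baseline then 40 min with compound (0.03-40 uM); spikes detected at 8x rms noise, expressed as percent change from baseline.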
Assay [2] can be described thus: CCTE_Shafer_MEA_acute_firing_rate_mean: CCTE's Neural Acute Assay for Mean Firing Rate, Shafer Lab (AID 2284009).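 Also: analyzed for loss of signal so actives lower firing rate relative to DMSO.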 In outline:
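Percent change in well-mean firing rate was derived from extracellular spikes detected at 8x rms noise (300-5000 Hz band-pass) before and after a 40-min compound exposure. Cultures were primary rat cortical neurons, tested at 0.03-40 uM.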

Assay [3] can be described thus: CCTE_Shafer_MEA_acute_burst_duration_mean: CCTE's Neural Acute Assay for Mean Burst Duration, Shafer Lab (AID 2284014).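 Also: hits are decreases in mean burst duration relative to DMSO controls.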 In outline: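 Read-out is the per-well percent change in mean burst duration (first to last spike within a single-electrode burst) between 40-min recordings before and after compound. Cultures were primary rat cortical neurons on MEAs, dosed at 0.03-40 uM on DIV 13 or 15.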

The nature of assay [4]: CCTE_Shafer_MEA_acute_per_burst_spike_number_mean: CCTE's Neural Acute Assay for Average Number of Spikes Per Burst, Shafer Lab (AID 2284015).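 Also: hits are decreases in mean spikes per burst versus baseline.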 In outline: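 Rat primary cortical neurons on 48-well MEAs (DIV 13 or 15) were treated with 0.03-40 uM compound at 37 C. Mean spikes per burst over 40 min were recorded before and after exposure and expressed as percent change from baseline, relative to DMSO.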

The nature of assay [5]: CCTE_Shafer_MEA_acute_interburst_interval_mean: CCTE's Neural Acute Assay for Mean Interburst Interval, Shafer Lab (AID 2284016).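 Also: percent change of mean interburst interval versus each well's own pre-dose baseline; curves fitted for decrease in interburst interval relative to DMSO.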 In outline: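 Rat primary cortical neurons on 48-well MEAs at DIV 13 or 15 were exposed acutely to 0.03-40 uM. Spikes detected at 8x rms noise, 37 C. Mean interburst interval from 40 min recordings expressed as percent change from 40 min pre-treatment baseline.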

Assay [6] is described as follows: CCTE_Shafer_MEA_acute_burst_percentage_mean: CCTE's Neural Acute Assay for Percentage of Spikes in a Burst, Shafer Lab (AID 2284017). In outline: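 Primary rat cortical neurons on 48-well MEA plates, treated on DIV 13 or 15 at 0.03-40 uM. Spikes detected at 8x rms noise at 37C; percent change from 40-min baseline to 40-min post-dose recording, fitted versus DMSO.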

The nature of assay [7]: CCTE_Shafer_MEA_acute_burst_percentage_std: CCTE's Neural Acute Assay for Standard Deviation of Burst Percentage, Shafer Lab (AID 2284018).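 Also: fitted in the negative direction so actives lower burst percentage SD.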 Put shortly: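 Value is percent change from baseline in the across-electrode SD of spikes-in-bursts percentage, wells with >/= 10 active electrodes. Acute 40-min exposure to 0.03-40 uM on DIV 13 or 15 rat cortical cultures, recorded at 37 C after 40-min baseline.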

The nature of assay [8]: CCTE_Shafer_MEA_acute_per_network_burst_spike_number_mean: CCTE's Neural Acute Assay for Average Number of Spikes in a Network Burst, Shafer Lab (AID 2284019). In outline: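 Read-out is mean spike count per network burst, taken as percent change between a 40-min pre-exposure and a 40-min post-exposure recording per well. Rat primary cortical neurons on MEAs at 37 C, DIV 13 or 15; compounds at 0.03-40 uM.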

Assay [9] is described as follows: CCTE_Shafer_MEA_acute_per_network_burst_spike_number_std: CCTE's Neural Acute Assay for Standard Deviation of Number of Spikes in a Network Burst, Shafer Lab (AID 2284020).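 Also: fitted for decrease in spike-number SD versus DMSO so actives lower it.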 In outline: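 Spontaneous network activity of primary rat cortical neurons is recorded extracellularly before and after a 40-min compound exposure (0.03-40 uM) at 37 C. The endpoint is the well's percent change in burst spike-number SD.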

A short description of assay [10]: CCTE_Shafer_MEA_acute_per_network_burst_electrodes_number_mean: CCTE's Neural Acute Assay for Mean Number of Electrodes in a Network Burst, Shafer Lab (AID 2284021).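 Also: curves fitted for decreases only so hits reduce electrodes per burst.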 In outline:
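Rat primary cortical neurons on 48-well MEAs, DIV 13 or 15, were treated at 0.03-40 uM. Spikes were detected at 8x rms noise and recorded at 37 C. The mean electrodes per network burst in a 40 min exposure recording was expressed as percent change from a 40 min baseline.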

Assay [11] in a line: CCTE_Shafer_MEA_acute_network_burst_percentage: CCTE's Neural Acute Assay for Percentage of Network Bursts, Shafer Lab (AID 2284022).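 Also: curves fitted for loss so actives lower network burst percentage.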 In outline: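 Rat primary cortical neuron networks on 48-well MEA plates, DIV 13 or 15, treated acutely with compound (0.03-40 uM, at least three wells). Percent of spikes within network bursts compared between 40-min recordings before and during exposure at 37 C, expressed as percent change.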

The nature of assay [12]: CCTE_Shafer_MEA_acute_cross_correlation_area: CCTE's Neural Acute Assay for Area of Cross Correlation, Shafer Lab (AID 2284024).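 Also: curves fitted for loss of cross-correlation area so actives lower synchrony.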 In outline: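 Rat primary cortical neurons on 48-well MEA, DIV 13 or 15; compounds 0.03-40 uM. Baseline and post-exposure 40 min recordings at 37 C; percent change in area under pooled inter-electrode cross-correlation near zero lag, relative to DMSO.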

Assay [13] in a line: CCTE_Shafer_MEA_acute_cross_correlation_HWHM: CCTE's Neural Acute Assay for Cross Correlation at Half Width at Half Maximum, Shafer Lab (AID 2284026).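 Also: hits are a decrease in cross-correlogram half width relative to DMSO.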 In outline: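 Rat primary cortical neurons on 48-well MEA plates; 40-min baseline and 40-min post-exposure recordings at 37 C on DIV 13 or 15, compounds 0.03-40 uM. Spikes detected at 8x rms noise; percent change in cross-correlogram HWHM per well vs baseline.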

Assay [14] in a line: CCTE_Harrill_HTTr_Viability_MCF7: CCTE's 6-hour Cell Viability Assessment for the High-Throughput Transcriptomics (HTTr) Platform, in MCF-7 cells cultured in DMEM + 10% fetal bovine serum, Harrill Lab (AID 2284010). Put shortly:
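Cells were dosed with chemicals in an eight-point dilution series, imaged 6 hours later for propidium iodide uptake, and the endpoint was analyzed by bidirectional fitting against DMSO as negative control.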

Assay [15] in a line: CCTE_Harrill_HTTr_Apoptosis_MCF7: CCTE's 6-hour Apoptosis Assessment for the High-Throughput Transcriptomics (HTTr) Platform, in MCF-7 cells cultured in DMEM + 10% fetal bovine serum, Harrill Lab (AID 2284011). Put shortly: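 MCF-7 cells in DMEM + 10% FBS exposed 6 h to chemicals over an eight-point dilution series. Caspase-3/7 activation imaged by high-content CellEvent Green staining; fitted bidirectionally versus DMSO.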

A short description of assay [16]: CCTE_Harrill_HTTr_CellCount_MCF7: CCTE's Cell Proliferation Assessment for the High-Throughput Transcriptomics (HTTr) Platform, Harrill Lab (AID 2284012; active = hit-call score of the fitted dose curve at least 0.9, where 1 is the maximum;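 also: count of Hoechst-stained nuclei per well by high-content imaging in MCF-7 cells; cells exposed to compound for six hours; intended direction is loss of nuclei count meaning fewer cells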). In outline:
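Chemicals in eight-point dilution series are added to MCF-7 cells for six hours, nuclei are stained with Hoechst and imaged, and per-well nuclei counts are fitted in both directions relative to DMSO controls.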

Assay [17] can be described thus: CCTE_Shafer_MEA_acute_burst_number: CCTE's Neural Acute Assay for Single-Electrode Bursts, Shafer Lab (AID 2284013). In outline: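 Spontaneous network activity of primary rat cortical neurons was recorded extracellularly on microelectrode arrays at 37 C, with 40-min periods before and during exposure to 0.03-40 uM compound on DIV 13 or 15.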

Inconclusive results are not listed. The source made the active and inactive calls. The calls were made as follows, unless noted: active = hit-call score of the fitted dose curve at least 0.9, where 1 is the maximum; inactive = score below 0.9.

As to `O=Cc1ccco1`, the call in [1], in assay [2], in [3], in assay [4], in assay [5] and in assay [6] was inactive. Moreover, the compound was classed as inactive in [7], in [8], in [9], in [10], in assay [11] and in assay [12]. Also, in assay [13], the compound was classed as inactive.
Turning to `COC(=O)Nc1nc2ccccc2[nH]1`, the outcome in assay [1], in assay [2], in assay [14], in [15], in assay [16] and in assay [17] was inactive. Also, the result in assay [3], in assay [4], in assay [5], in assay [6], in [7] and in assay [8] was inactive. Also, the compound was called inactive in assay [9], in assay [10], in [11], in assay [12] and in assay [13].
Turning to `CCN(CC)N=O`, the compound was classed as inactive in [1], in assay [2], in assay [14], in assay [15], in assay [16] and in assay [17]. Besides, the result in assay [3], in assay [4], in assay [5], in [6], in [7] and in [8] was inactive. Besides, the compound was called inactive in assay [9], in assay [10], in [11], in assay [12] and in assay [13].
As to `C[N+](C)(C)CC1CO1` (stereo unspecified), the call in [1], in assay [2], in [14], in assay [15], in assay [17] and in [3] was inactive. For the same compound, the compound was called inactive in [4], in assay [5], in assay [6], in [7], in [8] and in assay [9]. Also, the compound was classed as inactive in [10], in assay [11], in assay [12] and in assay [13].
With `CCC12COCN1COC2`, the result in [14], in assay [15] and in assay [16] was inactive.
Take `O=C1CCCO1`: the result in assay [14], in assay [15] and in assay [16] was inactive.
In the case of `Nc1cc(Cl)cc(C(=O)O)c1Cl`, the result in [14], in assay [15] and in [16] was inactive.
With `CN(C)c1ccccc1`, the result in [14], in assay [15] and in [16] was inactive.
Turning to `CCCCCCCCOC(=O)c1ccc(C(=O)OCCCCCCCC)c(C(=O)OCCCCCCCC)c1`, the result in [14], in assay [15] and in assay [16] was inactive.
Consider `OCCOCCO`, for which the outcome in assay [14], in assay [15] and in [16] was inactive.
On to `Brc1ccc(Oc2ccccc2)cc1`, for which the outcome in [14], in assay [15] and in assay [16] was inactive.
As to `CCCCCCCCCCCCCN1CC(C)OC(C)C1` (stereo unspecified), the outcome in [14], in assay [15] and in assay [16] was inactive.
`Nc1ccc(Cl)cc1N`: the outcome in assay [14], in assay [15] and in [16] was inactive.
On to `C1=Cc2cccc3cccc1c23`, for which the outcome in assay [14], in assay [15] and in assay [16] was inactive.
In the case of `CN(C)C(=O)Nc1ccc(Cl)cc1`, the outcome in [14], in [15] and in [16] was inactive.
Turning to `c1ccc(C2CO2)cc1` (stereo unspecified), the result in [14], in [15] and in assay [16] was inactive.
As for `CC(C)(C)OOC(C)(C)CCC(C)(C)OOC(C)(C)C`, the result in assay [14], in [15] and in [16] was inactive.
With `Nc1ccc(Cc2ccc(N)cc2)cc1`, the result in [14] and in assay [15] was inactive.
On to `Nc1ccc([N+](=O)[O-])cc1`, for which the outcome in [14], in assay [15] and in assay [16] was inactive.
For `CNC(=O)Oc1cccc2c1OC(C)(C)C2`, the outcome in [14] and in assay [15] was inactive.
For `O=C(Nc1ccccc1)c1ccccc1I`, the outcome in assay [14] and in [15] was inactive.
Turning to `CN(C)c1ccc(C(=O)c2ccc(N(C)C)cc2)cc1`, the result in assay [14], in [15] and in assay [16] was inactive.
In the case of `CCOc1cccc(C2(N3CCN(c4ccccc4)CC3)CCC(C)CC2)c1` (stereo unspecified), the outcome in assay [14], in assay [15] and in assay [16] was inactive.
Consider `Cn1cc(-c2ccccc2)c(=O)c(-c2cccc(C(F)(F)F)c2)c1`, for which the result in assay [14] and in assay [15] was inactive.
Regarding `Cc1ccc([N+](=O)[O-])cc1`, the outcome in [14] and in assay [15] was inactive.
For the compound `O=C(O)C1C2CCC(O2)C1C(=O)O` (stereo unspecified), the result in assay [14], in assay [15] and in assay [16] was inactive.
Turning to `Nc1ccc(Oc2ccc(N)cc2)cc1`, the outcome in [14], in [15] and in [16] was inactive.
Take `COP(=S)(OC)SCN1C(=O)c2ccccc2C1=O`: the result in assay [14], in assay [15] and in [16] was inactive.
For the compound `CS(=O)(=O)NC(=O)c1cc(Oc2ccc(C(F)(F)F)cc2Cl)ccc1[N+](=O)[O-]`, the result in assay [14], in [15] and in [16] was inactive.
As to `CC(O)CCO` (stereo unspecified), the outcome in assay [14], in assay [15] and in assay [16] was inactive.
Regarding `Clc1ccccc1Cl`, the result in assay [14] and in assay [15] was inactive.
For the compound `CN(C)[C@@H]1C(=O)C(C(N)=O)=C(O)[C@@]2(O)C(=O)C3=C(O)c4c(O)cccc4[C@@](C)(O)[C@H]3C[C@@H]12`, the result in assay [14], in [15] and in assay [16] was inactive.
For `N#CC(Br)(Br)C(N)=O`, the outcome in assay [14], in assay [15] and in assay [16] was inactive.
For `CCNS(=O)(=O)C(F)(F)C(F)(F)C(F)(F)C(F)(F)C(F)(F)C(F)(F)C(F)(F)C(F)(F)F`, the result in assay [14] and in assay [15] was inactive.
With `c1ccc2c(c1)-c1cccc3cccc-2c13`, the result in assay [14] and in [15] was inactive.
Regarding `Cc1ccc(N=C=O)cc1N=C=O`, the outcome in [14] and in [15] was inactive.
Regarding `Clc1ccc(Cl)c(Cl)c1`, the outcome in [14] and in [15] was inactive.
Turning to `CO[C@@H]1[C@H](OC(=O)NC(=O)CCl)CC[C@]2(CO2)[C@H]1[C@@]1(C)O[C@@H]1CC=C(C)C`, the outcome in assay [14] and in assay [15] was inactive.
With `Oc1ccc2ccc3cccc4ccc1c2c34`, the outcome in assay [14] was inactive. In assay [15], the AC50 (as a rule, the midpoint of the concentration-response curve, whichever way the signal moves) is 48.2 µM (active).
As to `Cc1ccc(N)cc1`, the outcome in assay [14], in assay [15] and in assay [16] was inactive.
For the compound `COC(=O)c1ccccc1N`, the result in assay [14], in assay [15] and in assay [16] was inactive.
With `c1ccc2c(c1)oc1ccccc12`, the outcome in assay [14] and in assay [15] was inactive.
As to `OCCCl`, the outcome in assay [14] and in assay [15] was inactive.

The values are drawn from PubChem BioAssay (EPA / NIEHS).
